The whole screen tested about 410,000 compounds, of which about 18,000 (4.4%) were called active. Another 7% or so got no clear call; they are omitted. What follows is part of a selection rich in actives, with near analogues and random picks from the rest. Values without a mark were called inactive. Cut-off read from the data, not from the text of the source: active = activity change below about -60%; inconclusive = no clear call, values can overlap the other calls; inactive = above about -39%.
experiment: qHTS Assay for inhibitors of the human cytomegalovirus (HCMV); settings: HFF cells, HCMV-luciferase reporter, 72 h; at 57.5 µM; active compounds read low
Summary of the method: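 Two-dose cell screen: HFF monolayers treated with compounds and infected with luciferase-expressing HCMV at 1 PFU/cell, 72 h at 37C, then lysed for luciferase measurement.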
% is set by controls: 0 for no effect and ±100 for the full control effect.

Compound | activity change, negative = inhibition
CCOc1ncccc1C(=O)Nc1ccc(S(=O)(=O)Nc2nc(C)cc(C)n2)cc1 | 4.63%
CC1=C(C)CC(C(=O)NNC(=O)c2ccccc2O)C(C(=O)O)C1 (stereo not given) | -89.9% (active)
CCOc1ccc(S(=O)(=O)NCCSc2ccccc2)cc1 | 43.7%
COc1ccc2c(Cl)c(-c3nnco3)sc2c1 | -7.84%
CCOc1cc(C(=O)N2CCc3cc(OC)c(OC)cc3C2)ccc1OC(F)F | -71.6% (active)
C#CCN(C[C@H]1[C@H](OC(=O)NC2CCCC2)[C@H](OC(=O)NC2CCCC2)C[C@H]2C(=O)N(c3ccccc3)C(=O)[C@@H]12)S(=O)(=O)c1ccc(C)cc1 | -6.21%
Cn1c(-c2ccccc2)c[n+]2c1CCCCC2 | -28.9%
Cc1cc(NS(=O)(=O)c2ccc(NC(=O)c3ccccc3C)cc2)nc(C)n1 | -5.8%
O=[N+]([O-])c1ccc2nc(-c3ccccn3)[nH]c2c1 | -79.3% (active)
CC1(C)C(=O)CCC2(C)C1=CCC1C2C(=O)CC2(C)C1CCC2(O)C(=O)CO (stereo not given) | -4.43%
COc1cccc(-c2cc3nc(NCc4ccccc4OC)n(C)c(=O)c3s2)c1 | -13.2%
O=C(COc1ccc(S(=O)(=O)N2CCCC2)cc1[N+](=O)[O-])N1CCCCC1 | -8.38%
COc1ccc(NC(=O)Cn2c(=O)cc(C)c3c(C)nn(-c4cccc(Cl)c4C)c32)cc1OC | -103% (active)
COc1ccc(OC)c(C2C3=C(N=c4s/c(=C\c5cccc(O)c5)c(=O)n42)c2ccccc2CC3)c1 (stereo not given) | -92.5% (active)
CC(=O)NC(CC(=O)Nc1ccc(S(=O)(=O)N2CCOCC2)cc1)c1ccccc1 (stereo not given) | 0%
CCc1cccc(NC(=O)Cn2nc(CC)n3c(cc4cc(C)ccc43)c2=O)c1 | 18.4%
Cc1ccc(-n2cc3ccc([N+](=O)[O-])cc3n2)cc1 | 46.8%
COc1ccccc1OCC(O)CN1CCOCC1 (stereo not given) | -100% (active)
COc1ccc(C)cc1Nc1n[n+](-c2ccccc2)c(-c2cccc(Cl)c2Cl)s1 | 8%
COc1ccccc1N1CCC(N2CCN(CC(C)(C)C)C(CCO)C2)CC1 (stereo not given) | 33.4%
CCCCOc1ccc(N(CC(=O)NCC2CCCO2)C(=O)CCC(=O)Nc2cc(C)ccn2)cc1 (stereo not given) | 36.3%
CCCn1nnnc1NCc1ccc(OC)cc1 | -30.2%

Compound | activity change, negative = inhibition
O=C(NCCc1ccccc1)c1cnc2sc(N3CCCC3)nn2c1=O | -22.6%
Cc1ccc(S(=O)(=O)N2CCN(Cc3cccc(C)c3O)CC2)cc1 | -3.34%
COc1ccc(CNC(=O)/C(C#N)=C/c2cccc(OC)c2OC)cc1 | -83.6% (active)
COc1ccc(OC)c(NC(=O)/C=C/c2ccc(C)o2)c1 | 33%
COc1ccccc1N1CCN(C2C(=O)c3ccccc3N2C(C)=O)CC1 (stereo not given) | 0%
O=C(c1ccco1)n1nc(-c2ccc(Cl)cc2)nc1NCc1ccccc1 | -5.57%
O=C1N=C(N2CCOCC2)CS1 | -12.8%
CCOC(=O)C1Cn2c(nc3c(c2=O)C(C)(CC)Cc2ccccc2-3)S1 (stereo not given) | -19.7%
Cc1ccc(Cn2cc(CCC(=O)NCc3ccc(OC(C)C)cc3)c3ccccc32)cc1 | 4.19%
O=C(CCl)N(Cc1cccc([N+](=O)[O-])c1)c1cccc(Cl)c1 | -99.6% (active)
Cc1ccnc(NC(=O)c2ccc(NC(=O)c3ccco3)cc2)c1 | -84.7% (active)
Cc1onc(-c2ccccc2Cl)c1C(=O)N(Cc1ccc(N(C)C)cc1)C(C)C | -25.9%
O=C(Cn1c(=O)n(Cc2cccs2)c(=O)c2cccnc21)Nc1ccc(F)cc1 | -5.11%
O=C(O)/C(=C/c1cccnc1)NC(=O)c1ccccc1 | 6.75%
CCN(CCCNC(=O)c1c(C)oc2ncn(CC(C)C)c(=O)c12)Cc1ccccc1 | -5.33%
CCCCn1c(=N)c(S(=O)(=O)c2ccccc2)cc2c(=O)n3cccc(C)c3nc21 | 12.5%
CCOC(=O)c1cc2cc(-c3c(C(=O)OCC)oc4cc(O)cc(O)c4c3=O)ccc2o1 | -2.73%
CC(/C=C/c1ccco1)=N/NC(=O)C1COc2ccccc2O1 (stereo not given) | 27.4%
O=C(CNC(=O)c1ccco1)NNC(=O)c1ccc(Br)cc1 | -4.75%
O=C(Cc1ccccc1)Nc1sc2c(c1C(=O)Nc1ccc(Br)cc1)CCC2 | 5.03%
O=C(NCc1ccco1)/C(=C\c1cccc([N+](=O)[O-])c1)NC(=O)c1ccco1 | -72% (active)
O=C(c1cccc(Cl)c1)N1CCN(CCc2ccncc2)CC1 | 14.9%

Compound | activity change, negative = inhibition
Cc1ccccc1NC(=O)C1CCCN(C(=O)NCc2ccccc2)C1 (stereo not given) | -18.4%
Cn1c(COc2ccccc2C(C)(C)C)nc2ccccc21 | -14.6%
COc1ccc(N2CCC(CNC(=S)Nc3c(C)cccc3C)C2)cc1 (stereo not given) | 0%
Cc1ccc(C2C=C(c3ccc(Cl)cc3)Nc3nc(NC(=O)CCC(=O)O)nn32)cc1 (stereo not given) | -19.9%
CCc1ccccc1NC(=O)CN(C)C(=O)COc1ccc(C)nc1[N+](=O)[O-] | -24.2%
COc1ccc(Cl)cc1NC(=O)Cn1nc(-c2ccc(C)cc2)n(C)c1=S | 3.99%
CCCCCCCCn1c2c(c(=N)c3c1CCC3)CCCC2 | -99.4% (active)
O=C(NCc1ccccc1)c1ccc(S(=O)(=O)Nc2cccc(C(F)(F)F)c2)cc1 | -62% (active)
CCOC(=O)CNC(=O)c1cc2c(=O)n3cccc(C)c3nc2s1 | 9.74%
CCOc1ccccc1C(=O)NCC(c1ccc(N(C)C)cc1)N1CCCC1 (stereo not given) | -6.83%
COc1ccc(C2(CNC(=O)Cc3ccc(OC)c(OC)c3)CCCC2)cc1 | -33.6%
CCn1cc(C(=O)NCc2ccccc2)c(=O)c2cc(S(=O)(=O)N3CCCCC3)ccc21 | 1.38%
CCc1cc2c(SCC(=O)Nc3ncc(Cl)c(C)c3Cl)ncnc2s1 | -15.5%
CC(=NCc1ccc2c(c1)OCO2)C1=C(O)c2ccccc2C1=O | 14.5%
CC(NCc1nc2ccccc2n1C)C12CC3CC(CC(C3)C1)C2 (stereo not given) | -65.6% (active)
Cc1cc(C(=O)OCC(=O)Nc2c(F)cccc2F)c(C)n1C1CC1 | -2.16%
Cc1ccccc1OS(=O)(=O)c1cccc([N+](=O)[O-])c1 | -19.5%
CC1CN(CCCOc2ccccc2-c2ccccc2)CC(C)O1 (stereo not given) | 58.1%
Cc1ccc(Oc2cc(NC(=O)CCCn3nc(C)c([N+](=O)[O-])c3C)cc([N+](=O)[O-])c2)cc1 | 3.84%
Cc1ccc2nc(/C(C#N)=C/c3ccccc3F)[nH]c2c1 | 206%
O=C(C(=O)N1CCN(c2ccccc2)CC1)c1ccc2c(c1)OCO2 | -64.4% (active)
NC(=O)C1CCN(C(=O)c2cccc(NC(=O)c3nsc4ccccc34)c2)CC1 | 40.7%

Compound | activity change, negative = inhibition
CC(=O)Nc1cc(-c2ccc(N3CCN(C)CC3)cc2)cn2c(-c3cccc(C(=O)N(C)C)c3)cnc12 | 8.54%
Cc1cc(N2C(=O)C(=O)/C(=C(/O)c3ccccc3)C2c2cccc(Br)c2)no1 (stereo not given) | -20.6%
CN(CCc1ccccc1)c1ccc([N+](=O)[O-])cn1 | 12.9%
CC(C)Nc1nc(NCCOc2ccccc2Cl)c2sccc2n1 | -35.9%
Cc1ccc(NC(=O)c2ccc(CN3CC(=O)N4CCCCC4C3=O)cc2)c(Cl)c1 (stereo not given) | 48%
Cc1ccc(C)c(Cn2c(=O)n(CCC(=O)NCc3ccc4c(c3)OCO4)c(=O)c3sccc32)c1 | -25.1%
Cc1cc2c(cc1C)C(c1cccc(OC(C)C)c1)CC(=O)N2 (stereo not given) | -38.7%
COC(=O)c1ccc(NC(=S)NN2CCOCC2)cc1 | 35.3%
c1ccc2cc(CCCc3cc4ccccc4cn3)ncc2c1 | -18.2%
COc1ccc(N=CN2c3ccccc3-n3cccc3C2CCc2ccccc2)cc1 (stereo not given) | 29.9%
OCCC1CN(Cc2ccc3nsnc3c2)CCN1C1CCCC1 (stereo not given) | -14.5%
Cc1c(Cl)cccc1NC(=O)Cn1cc(C(=O)c2cccs2)c2ccccc21 | -95.6% (active)
COc1ccc(C(CNCC(=O)Nc2ccccc2F)N(C)C)cc1 (stereo not given) | 8.02%
NC1=NC(=O)C(Cc2cccc(Cl)c2Cl)S1 (stereo not given) | -8.43%
CCOc1ccc(CNC(=O)c2cc(-c3ccc(Cl)s3)nc3ccccc23)cc1 | 1.58%
Cc1ccc(OCC(=O)N2CCN(C(=O)c3cccnc3)CC2)cc1 | -12.6%
COc1cccc(N2CCN(S(=O)(=O)c3ccc4c(c3)CCCN4C(C)=O)CC2)c1 | -9.24%
CCN(CC)c1ccc(C2C(C(N)=O)=C(C)Nc3nc(SCc4ccccc4)nn32)cc1 (stereo not given) | -90.4% (active)
COc1ccc2oc(=O)c(-c3cn4c(n3)sc3cc(OC)ccc34)cc2c1 | -16.2%
